We go through 87 sequences from the supplement of paper PMC3334620.

In all, about 33,000 sequences were measured (“E-score (-0.5 to 0.5)”: median about -0.0034, highest 2% from about 0.25 on). Many of the other results were omitted from the sample, so the highest values are more common in it than they were.

The target of this experiment is T1, Yap3 (UniProt P38749).
T1 sequence: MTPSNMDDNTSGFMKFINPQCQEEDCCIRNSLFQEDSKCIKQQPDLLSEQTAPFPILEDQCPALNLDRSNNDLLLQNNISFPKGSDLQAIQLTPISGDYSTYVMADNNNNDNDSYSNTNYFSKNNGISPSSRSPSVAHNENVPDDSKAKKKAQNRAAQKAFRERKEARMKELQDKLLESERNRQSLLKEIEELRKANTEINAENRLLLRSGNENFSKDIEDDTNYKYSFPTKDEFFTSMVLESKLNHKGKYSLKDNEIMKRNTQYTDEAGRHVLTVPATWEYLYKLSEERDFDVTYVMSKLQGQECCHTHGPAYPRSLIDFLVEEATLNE
In words: PBM E-score (8-mer binding enrichment) (E-score (-0.5 to 0.5)); higher = stronger / more preferred TF binding. To be noted: protein concentration: 100 nM; construct: GST-full length. The procedure:
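Universal 'all 10-mer' protein binding microarrays (Agilent AMADID 015681) probed with GST-tagged S. cerevisiae TFs (full-length or DBD) made by in vitro transcription/translation (PURExpress), about 100-200 nM. Bound TF was detected with fluorescent anti-GST. Each ungapped 8-mer (which stands for itself and its reverse complement) is scored by the PBM enrichment score (E-score), a modified Wilcoxon-Mann-Whitney statistic from -0.5 to +0.5, computed with the Universal PBM Analysis Suite. Scale: above 0.35 generally sequence-specific binding.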
For GTCAGCCA, the “PBM E-score” value was determined as -0.0924.
Consider ATTTCATC, for which the “PBM E-score” value was 0.269.
Next, TACTAACA: 0.294; CTAAGTCA: 0.024.
Next, AGCAACTA: 0.143; AGCAAAAA: 0.122.
To ATAATATG belongs 0.307; to GAATTCCA, 0.195; to AGTAGATA, 0.273.
Consider ACTAAGAT, for which the “PBM E-score” value is 0.255.
Next, ACGGAGGG: -0.139; TGTAGTAA: 0.128.
To TAGCGGAA belongs -0.00131; to CCAGTAAG, -0.0333; to AGAACGCC, -0.109.
Turning to GATTTCCA, the “PBM E-score” value is 0.0257.
Next, TATTCACA: 0.27.
In the case of GCATAAGA, the “PBM E-score” value worked out at 0.0573.
Next, CCAAAATA: 0.211; GTGAGGCA: 0.0355; AGAAGGTG: 0.029.
In the case of CAAATGAC, the “PBM E-score” value came to 0.0524.
On to AGTTAGTC, for which the “PBM E-score” value came to 0.0694.
Consider ACATAACC, for which the “PBM E-score” value is 0.0973.
To CAATTATG belongs 0.214.
Turning to GATTATGC, the “PBM E-score” value worked out at 0.0614.
To CAACCGCG belongs 0.323; to TTATGAAA, 0.204; to GAATAACA, 0.308.
AAAATAGC: the “PBM E-score” value was -0.0905.
Next, CCGATTTA: 0.107.
Next, CGGAAGAC: -0.00677; AATGGAGG: -0.119.
To CATTAGTA belongs 0.289; to ACGCGTAA, 0.0957; to AAAATAGT, 0.12.
As for AAATGATA, the “PBM E-score” value was determined as 0.275.
Next, GAAACTAA: 0.00343; AATAATCG: 0.107; CAAGGTAG: -0.142.
On to ATCCAGTG, for which the “PBM E-score” value came out at 0.0972.
To GCACTATA belongs 0.0864.
Take TACCACAA: the “PBM E-score” value came out at 0.123.
Turning to CTCATTAA, the “PBM E-score” value amounted to 0.0548.
For CCACTAGC, the “PBM E-score” value was -0.158.
Consider GTACCTAA, for which the “PBM E-score” value is -0.0819.
Next, ATTTTCAC: 0.174; GTTAATAA: 0.223.
Next, CATAAAGG: 0.00277; GGTGCGGA: -0.0917.
To ACTTGTCC belongs 0.0688.
For AATTTTAA, the “PBM E-score” value is 0.212.
For the sequence AATTAATA, the “PBM E-score” value is 0.353.
Take CAACGGTA: the “PBM E-score” value was -0.108.
For ATTGCAAA, the “PBM E-score” value is 0.0883.
Turning to GTCTAGCA, the “PBM E-score” value is 0.0493.
To AATCAACG belongs 0.109; to ATACGTAT, 0.296.
Next, CCATTTGA: -0.0292; AACTTGAT: 0.15.
For the sequence AAAAATAC, the “PBM E-score” value is 0.14.
To AGGATGAA belongs 0.0231; to TAAATTTA, 0.26; to CGATGGAC, -0.0566.
As to GAATATAA, the “PBM E-score” value is 0.195.
To ACGAACCC belongs -0.133; to CGACCGCG, -0.129.
Consider ATTTGTTC, for which the “PBM E-score” value worked out at 0.321.
Next, AATGTTGC: 0.0681; CGCGTGGA: -0.183; AACTTATT: 0.21.
As to ATAAAAAG, the “PBM E-score” value came to 0.261.
For ATTATTAG, the “PBM E-score” value is 0.259.
To CACCAGAG belongs -0.215; to ATTTATTG, 0.0964; to ACAATCCA, 0.287.
ACCATGCG: the “PBM E-score” value stood at 0.0314.
In the case of TACAGTAA, the “PBM E-score” value amounted to 0.183.
Take ACATTACG: the “PBM E-score” value turned out to be 0.286.
For CTTGTTAC, the “PBM E-score” value came to 0.0269.
In the case of AGCACACT, the “PBM E-score” value came out at 0.0288.
As for ATATATTG, the “PBM E-score” value came out at 0.0595.
As to CTATACAA, the “PBM E-score” value was 0.189.
To AATATCTC belongs 0.263; to CGATAGAA, 0.0788.
Next, GCATGATA: 0.184.
Turning to GTATAAAA, the “PBM E-score” value stood at 0.287.
